High-throughput results as filed in PubChem BioAssay.
This is a sample that favours compounds with a hit; in the whole collection about 3.1% have one here.
INS-1E GSIS act – primary screen for activators of insulin secretion dependent on glucose, INS-1E cells, GLuc reporter luminescence; INS-1E GLuc reporter insulin secretion, 2-3 h; activation, % at 16.6 µM; actives 0.61% (n = 370,000); AID 743287;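 active = lowest replicate activation of at least 40%, so every replicate reaches that level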;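 note: 0% = median of neutral control wells and 100% = median of IBMX positive control wells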
dFosB activator – enhances mouse delta FosB homodimer DNA binding | P13346 | purified delta FosB, TAMRA-CDK5 oligo fluorescence polarization; percent of positive-control signal above neutral wells | activation, % at 25 µM | actives 0.99% (n = 340,000) | AID 493131;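 active = mean activation above about 17%, with every replicate also reaching it, limit read from the data, passing the limit was not always enough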
RAD52 anneal inh – RAD52 (human) annealing inhibition; actives 0.46% (n = 360,000); recombinant RAD52 DNA annealing, FRET fluorescence; AID 651710; inhibition, % at 18.7 µM;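 active = every replicate showing at least 50% inhibition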
Target sequence (P43351 whole entry, looked up): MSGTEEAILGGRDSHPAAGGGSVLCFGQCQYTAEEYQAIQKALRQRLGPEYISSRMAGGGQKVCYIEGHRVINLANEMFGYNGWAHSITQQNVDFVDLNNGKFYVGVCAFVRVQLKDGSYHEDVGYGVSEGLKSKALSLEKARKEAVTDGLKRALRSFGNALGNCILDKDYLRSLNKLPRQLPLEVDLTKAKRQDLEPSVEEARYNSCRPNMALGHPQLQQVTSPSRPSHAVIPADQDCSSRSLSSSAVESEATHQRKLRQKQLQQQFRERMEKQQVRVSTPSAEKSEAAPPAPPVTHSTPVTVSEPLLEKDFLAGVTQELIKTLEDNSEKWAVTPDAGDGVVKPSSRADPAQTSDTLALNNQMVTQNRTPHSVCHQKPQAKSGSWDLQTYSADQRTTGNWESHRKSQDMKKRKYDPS
RAD54 inh – inhibitors of human RAD54 branch migration; inhibition, % at 10.4 µM; RAD54 Holliday junction branch migration, FAM/BHQ fluorescence; actives 0.14% (n = 360,000); Q92698;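 active = mean normalized replicate activity at least 40 and at least half of replicates scoring 40 or more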;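 note: 0% = median of neutral control wells and 100% = median of positive control wells; inhibitors cause a drop in the FAM fluorescence signal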
DENV2 CPE – inhibitors of DENV2 cytopathic effect; DENV2-infected cells, cytopathic effect rescue, plate reader; CPE inhibition, % at 9.99 µM; actives 1.7% (n = 350,000); in the data active = CPE inhibition above about 20%, passing the limit was not always enough; tested in BHK-21 cells;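 note: 0% = median of neutral control wells and 100% = median of positive control wells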
AF4-AF9 inh – MLL-AF4/AF9 protein interaction inhibition. inhibition, % at 10 µM. AlphaScreen, biotin-AF4 peptide binding to FLAG-AF9. P42568. actives 0.47% (n = 350,000);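 active = every replicate reaching a set inhibition limit, whatever the replicate mean, cut at about 25% in these data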;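 note: 0% = plate neutral control median and 100% = total signal loss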
Numbers without * were called inactive.

What do the screens show for `CCc1cc2cc3c(cc2nc1SCC(=O)Nc1nnc(C)s1)OCCO3`?
INS-1E GSIS act: 7; dFosB activator: 0; RAD52 anneal inh: -18; RAD54 inh: 1; DENV2 CPE: 1; AF4-AF9 inh: 9

What do the screens show for `COc1ccc2nc3n(c(=O)c2c1)-c1ccccc1C(=O)NC3Cc1ccccc1` (stereo not drawn)?
RAD52 anneal inh: -19; DENV2 CPE: 89*; AF4-AF9 inh: 4

Results for COC(=O)c1ccc(CN2C(=O)[C@]3(OCCC=C[C@H]3C)c3ccccc32)cc1 ?
INS-1E GSIS act: -34; RAD52 anneal inh: -1; DENV2 CPE: -2

Results for OC[C@@H]1[C@@H](c2ccc(C#CC3(O)CCCC3)cc2)[C@@H]2CN(Cc3ccccc3F)CCCCN12 ?
INS-1E GSIS act: -14; RAD52 anneal inh: -15; RAD54 inh: -2; DENV2 CPE: 9; AF4-AF9 inh: -2

Results for C[C@H](NC(=O)C[C@H]1C[C@H]2c3cc(NC(=O)NC4CCCC4)ccc3O[C@H]2[C@H](CO)O1)c1ccccc1 ?
INS-1E GSIS act: 0; RAD52 anneal inh: -1; RAD54 inh: 7; DENV2 CPE: 28*; AF4-AF9 inh: -4

What do the screens show for `N#C[C@@H]1[C@H](c2ccccc2C2=CCCC2)[C@H](CO)N1C(=O)C1CC1`?
INS-1E GSIS act: 27; RAD52 anneal inh: -6; DENV2 CPE: 22*; AF4-AF9 inh: -1

Results for CCN1CCSc2ccc(C(=O)NCc3ccccc3F)cc21 ?
dFosB activator: -7; RAD52 anneal inh: -18; RAD54 inh: -7; DENV2 CPE: 0; AF4-AF9 inh: 25*

What do the screens show for `CC(c1nnc(SCC(=O)N(C)C2CCS(=O)(=O)C2)n1-c1ccccc1)N(C)C` (stereo not drawn)?
INS-1E GSIS act: 22; dFosB activator: -4; RAD52 anneal inh: 1; RAD54 inh: 4; DENV2 CPE: 2; AF4-AF9 inh: 34*

How did CCCCN1C[C@H](Cc2ccccc2)[C@@H](CC(=O)Nc2ccccc2)C1=O do in these assays?
INS-1E GSIS act: -30; dFosB activator: -6; RAD52 anneal inh: -5; RAD54 inh: 1; DENV2 CPE: 56*; AF4-AF9 inh: -4

What do the screens show for `C[C@@H]1CN([C@H](C)CO)C(=O)c2cccc(NC(=O)C3CCOCC3)c2O[C@H]1CN(C)Cc1ccc(Oc2ccccc2)cc1`?
INS-1E GSIS act: -41; RAD52 anneal inh: -4; RAD54 inh: 2; DENV2 CPE: 25*; AF4-AF9 inh: 5

What do the screens show for `CO[C@@H]1CN(C)C(=O)c2ccc(NC(=O)c3cccc(F)c3)cc2OC[C@@H](C)NC[C@H]1C`?
INS-1E GSIS act: 8; RAD52 anneal inh: 6; RAD54 inh: 4; DENV2 CPE: 31*; AF4-AF9 inh: -2

What do the screens show for `COc1ccc(NC(=O)Nc2ccc3c(c2)C(=O)N([C@H](C)CO)C[C@H](C)[C@@H](CN(C)Cc2ccncc2)O3)cc1`?
INS-1E GSIS act: -7; RAD52 anneal inh: 16; RAD54 inh: -14; DENV2 CPE: 6; AF4-AF9 inh: -5

How did O=C(C1CCOCC1)N1CC(=O)N2[C@H](CO)[C@@H](c3ccc(-c4cccnc4)cc3)[C@@H]2C1 do in these assays?
INS-1E GSIS act: -13; RAD52 anneal inh: 2; DENV2 CPE: -7; AF4-AF9 inh: -2

Results for CN1c2ccc(-c3ccc(F)cc3)cc2[C@H]2[C@H](CCN2C(=O)c2ccncc2)[C@@H]1CO ?
INS-1E GSIS act: -15; RAD52 anneal inh: -4; RAD54 inh: 9; DENV2 CPE: inconclusive; AF4-AF9 inh: 3

How did Cc1ccc(S(=O)(=O)Nc2ccc3c(c2)CC(=O)N([C@@H](C)CO)C[C@@H](C)[C@@H](CN(C)Cc2ccc(Oc4ccccc4)cc2)O3)cc1 do in these assays?
INS-1E GSIS act: -10; RAD52 anneal inh: -10; RAD54 inh: -7; DENV2 CPE: 9; AF4-AF9 inh: -1

Results for COc1cc(/C=N/Nc2cc(C)nc(NS(=O)(=O)c3ccc(C)cc3)n2)ccc1O ?
INS-1E GSIS act: 46*; dFosB activator: -1; RAD52 anneal inh: -17; DENV2 CPE: -4; AF4-AF9 inh: -2

What do the screens show for `CCCC(C)(C)C(=O)N1CCC1(C)C(=O)NS(=O)(=O)c1ccc(Cl)cc1` (stereo not drawn)?
INS-1E GSIS act: 42*; RAD52 anneal inh: -14; RAD54 inh: -8; DENV2 CPE: -6; AF4-AF9 inh: 5

What do the screens show for `Cc1ccc(S(=O)(=O)Nc2ccc3c(c2)C(=O)N([C@@H](C)CO)C[C@H](C)[C@@H](CN(C)C(=O)Nc2ccc4c(c2)OCO4)OCCCC[C@H](C)O3)cc1`?
INS-1E GSIS act: -32; RAD52 anneal inh: -2; RAD54 inh: 1; DENV2 CPE: -3; AF4-AF9 inh: 5
